Values without a mark were called inactive. The source made the active and inactive calls.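 The calls were made as follows, unless noted: active = normalized viability below 100% at a tested concentration; inactive = the rest.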
How the values were obtained:
[1] = ovarian cancer cell viability with rucaparib, profiling panel, oncology-focused library, rucaparib conditional (AID 1508598); details: patient-derived ovarian cancer cells, CellTiter-Glo viability, 144 h, hits give low values
[2] = molecular target: NAD(+) hydrolase SARM1 (Homo sapiens) (UniProt Q6SZW1); assay: SARM1 TIR NADase inhibitors, cell lysate, NAD-Glo luminescence (AID 1508614;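 active = compound whose remaining NAD level is above about 45 nM, limit read from the data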;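 also: higher remaining NAD means stronger inhibition of SARM1 NADase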); details: SAM-TIR HEK293T lysate NADase, at 1 µM, hits give high values
NAD(+) hydrolase SARM1 (Homo sapiens), sequence (Q6SZW1 whole entry, looked up): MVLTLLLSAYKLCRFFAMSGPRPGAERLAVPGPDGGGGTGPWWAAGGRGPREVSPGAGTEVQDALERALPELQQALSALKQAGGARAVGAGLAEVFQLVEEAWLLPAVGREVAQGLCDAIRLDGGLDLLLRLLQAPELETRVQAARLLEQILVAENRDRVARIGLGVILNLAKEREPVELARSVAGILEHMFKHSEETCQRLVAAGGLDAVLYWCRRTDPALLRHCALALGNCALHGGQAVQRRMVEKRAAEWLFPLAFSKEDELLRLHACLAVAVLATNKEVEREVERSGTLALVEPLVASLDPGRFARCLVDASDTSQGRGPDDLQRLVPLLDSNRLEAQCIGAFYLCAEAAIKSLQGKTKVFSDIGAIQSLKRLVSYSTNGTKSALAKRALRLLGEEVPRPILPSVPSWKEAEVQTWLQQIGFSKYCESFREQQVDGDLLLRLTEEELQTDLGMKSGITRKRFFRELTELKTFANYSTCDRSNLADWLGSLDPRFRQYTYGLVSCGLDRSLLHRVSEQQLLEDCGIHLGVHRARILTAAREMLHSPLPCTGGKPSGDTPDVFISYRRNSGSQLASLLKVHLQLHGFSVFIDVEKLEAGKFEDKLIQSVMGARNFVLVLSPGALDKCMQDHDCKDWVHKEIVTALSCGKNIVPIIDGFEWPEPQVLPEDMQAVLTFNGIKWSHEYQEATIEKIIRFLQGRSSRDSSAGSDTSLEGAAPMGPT

[3] = at 0.000305 µM, OCI-C5x cells, with rucaparib 10 µM, 100% = cells with rucaparib alone
[4] = at 0.000305 µM, OCI-C5x cells, without rucaparib
[5] = at 0.000305 µM, OCI-P5x cells, with rucaparib 20 µM, 100% = cells with rucaparib alone
[6] = at 0.000305 µM, OCI-P5x cells, without rucaparib
[7] = at 0.00122 µM, OCI-C5x cells, with rucaparib 10 µM, 100% = cells with rucaparib alone
[8] = at 0.00122 µM, OCI-C5x cells, without rucaparib
[9] = at 0.00122 µM, OCI-P5x cells, with rucaparib 20 µM, 100% = cells with rucaparib alone
[10] = at 0.00122 µM, OCI-P5x cells, without rucaparib
[11] = at 0.00488 µM, OCI-C5x cells, with rucaparib 10 µM, 100% = cells with rucaparib alone
[12] = at 0.00488 µM, OCI-C5x cells, without rucaparib
[13] = at 0.00488 µM, OCI-P5x cells, with rucaparib 20 µM, 100% = cells with rucaparib alone
[14] = at 0.00488 µM, OCI-P5x cells, without rucaparib
[15] = at 0.0195 µM, OCI-C5x cells, with rucaparib 10 µM, 100% = cells with rucaparib alone
[16] = at 0.0195 µM, OCI-C5x cells, without rucaparib
[17] = at 0.0195 µM, OCI-P5x cells, with rucaparib 20 µM, 100% = cells with rucaparib alone
[18] = at 0.0195 µM, OCI-P5x cells, without rucaparib
[19] = at 0.0781 µM, OCI-C5x cells, with rucaparib 10 µM, 100% = cells with rucaparib alone
[20] = at 0.0781 µM, OCI-C5x cells, without rucaparib
[21] = at 0.0781 µM, OCI-P5x cells, with rucaparib 20 µM, 100% = cells with rucaparib alone
[22] = at 0.0781 µM, OCI-P5x cells, without rucaparib
[23] = at 0.313 µM, OCI-C5x cells, with rucaparib 10 µM, 100% = cells with rucaparib alone
[24] = at 0.313 µM, OCI-C5x cells, without rucaparib
[25] = at 0.313 µM, OCI-P5x cells, with rucaparib 20 µM, 100% = cells with rucaparib alone
[26] = at 0.313 µM, OCI-P5x cells, without rucaparib
[27] = at 1.25 µM, OCI-C5x cells, with rucaparib 10 µM, 100% = cells with rucaparib alone
[28] = at 1.25 µM, OCI-C5x cells, without rucaparib
[29] = at 1.25 µM, OCI-P5x cells, with rucaparib 20 µM, 100% = cells with rucaparib alone
[30] = at 1.25 µM, OCI-P5x cells, without rucaparib
[31] = at 5 µM, OCI-C5x cells, with rucaparib 10 µM, 100% = cells with rucaparib alone
[32] = at 5 µM, OCI-C5x cells, without rucaparib
[33] = at 5 µM, OCI-P5x cells, with rucaparib 20 µM, 100% = cells with rucaparib alone
[34] = at 5 µM, OCI-P5x cells, without rucaparib

SMILES: O=C(/C=C/c1ccc2ccccc2n1)c1ccncc1
- viability [1, 3]: 108%
- viability [1, 4]: 116%
- viability [1, 5]: 96% (active)
- viability [1, 6]: 84.9% (active)
- viability [1, 7]: 121%
- viability [1, 8]: 120%
- viability [1, 9]: 99.6% (active)
- viability [1, 10]: 91.2% (active)
- viability [1, 11]: 119%
- viability [1, 12]: 119%
- viability [1, 13]: 70.3% (active)
- viability [1, 14]: 17.7% (active)
- viability [1, 15]: 122%
- viability [1, 16]: 130%
- viability [1, 17]: 56.8% (active)
- viability [1, 18]: 13.9% (active)
- viability [1, 19]: 119%
- viability [1, 20]: 116%
- viability [1, 21]: 51.3% (active)
- viability [1, 22]: 15.5% (active)
- viability [1, 23]: 120%
- viability [1, 24]: 112%
- viability [1, 25]: 54.4% (active)
- viability [1, 26]: 13.6% (active)
- viability [1, 27]: 113%
- viability [1, 28]: 124%
- viability [1, 29]: 34.2% (active)
- viability [1, 30]: 111%
- viability [1, 31]: 3.77% (active)
- viability [1, 32]: 128%
- viability [1, 33]: 16.9% (active)
- viability [1, 34]: 109%

SMILES: Cc1cc(NC(=O)c2cccc(NC(=O)/C=C/CN(C)C)c2)ccc1Nc1nccc(-c2cccnc2)n1
- viability [1, 3]: 118%
- viability [1, 4]: 133%
- viability [1, 5]: 111%
- viability [1, 6]: 110%
- viability [1, 7]: 116%
- viability [1, 8]: 132%
- viability [1, 9]: 108%
- viability [1, 10]: 113%
- viability [1, 11]: 140%
- viability [1, 12]: 160%
- viability [1, 13]: 108%
- viability [1, 14]: 107%
- viability [1, 15]: 146%
- viability [1, 16]: 172%
- viability [1, 17]: 104%
- viability [1, 18]: 106%
- viability [1, 19]: 180%
- viability [1, 20]: 183%
- viability [1, 21]: 111%
- viability [1, 22]: 109%
- viability [1, 23]: 172%
- viability [1, 24]: 199%
- viability [1, 25]: 116%
- viability [1, 26]: 112%
- viability [1, 27]: 163%
- viability [1, 28]: 186%
- viability [1, 29]: 103%
- viability [1, 30]: 116%
- viability [1, 31]: 159%
- viability [1, 32]: 194%
- viability [1, 33]: 83.9% (active)
- viability [1, 34]: 108%

SMILES: OC[C@@H](O)[C@@H](O)CO
- remaining NAD [2]: 10 nM

SMILES: C[C@H](O[C@H]1OCCN(Cc2n[nH]c(=O)[nH]2)[C@H]1c1ccc(F)cc1)c1cc(C(F)(F)F)cc(C(F)(F)F)c1
- viability [1, 3]: 106%
- viability [1, 4]: 113%
- viability [1, 5]: 100%
- viability [1, 6]: 105%
- viability [1, 7]: 111%
- viability [1, 8]: 113%
- viability [1, 9]: 109%
- viability [1, 10]: 105%
- viability [1, 11]: 122%
- viability [1, 12]: 123%
- viability [1, 13]: 110%
- viability [1, 14]: 114%
- viability [1, 15]: 108%
- viability [1, 16]: 114%
- viability [1, 17]: 115%
- viability [1, 18]: 112%
- viability [1, 19]: 117%
- viability [1, 20]: 125%
- viability [1, 21]: 117%
- viability [1, 22]: 117%
- viability [1, 23]: 116%
- viability [1, 24]: 130%
- viability [1, 25]: 112%
- viability [1, 26]: 119%
- viability [1, 27]: 120%
- viability [1, 28]: 144%
- viability [1, 29]: 117%
- viability [1, 30]: 113%
- viability [1, 31]: 80.9% (active)
- viability [1, 32]: 147%
- viability [1, 33]: 36.6% (active)
- viability [1, 34]: 97.5% (active)

SMILES: c1ccc(Cn2c(-c3ccc(OC[C@H](C4CCNCC4)n4c(-c5ccccc5)nc5ccccc54)cc3)nc3ccccc32)cc1
- viability [1, 3]: 117%
- viability [1, 4]: 110%
- viability [1, 5]: 90.3% (active)
- viability [1, 6]: 96.7% (active)
- viability [1, 7]: 123%
- viability [1, 8]: 125%
- viability [1, 9]: 98.1% (active)
- viability [1, 10]: 99.5% (active)
- viability [1, 11]: 125%
- viability [1, 12]: 126%
- viability [1, 13]: 99.2% (active)
- viability [1, 14]: 101%
- viability [1, 15]: 121%
- viability [1, 16]: 107%
- viability [1, 17]: 96.1% (active)
- viability [1, 18]: 106%
- viability [1, 19]: 110%
- viability [1, 20]: 117%
- viability [1, 21]: 95.8% (active)
- viability [1, 22]: 105%
- viability [1, 23]: 118%
- viability [1, 24]: 120%
- viability [1, 25]: 105%
- viability [1, 26]: 109%
- viability [1, 27]: 130%
- viability [1, 28]: 131%
- viability [1, 29]: 33.8% (active)
- viability [1, 30]: 102%
- viability [1, 31]: 1.56% (active)
- viability [1, 32]: 3.14% (active)
- viability [1, 33]: 1.07% (active)
- viability [1, 34]: 1.44% (active)

— PubChem BioAssay
